Screens from PubChem BioAssay.
a7 integrin act: activates integrin-mediated alleviation for muscular dystrophy; alpha7betagal myoblasts, beta-gal FDG fluorescence, 48 h; Potency, µM (doses to about 38.3 µM), without a hit: at the top dose activation, actives largely listed as activators; actives 0.064% (n = 350,000); AID 624291;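 also: 100% = response of the positive control SU9516; nearly all actives have a fitted effect of over 60% in size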
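Alpha7betagal+/- myoblasts (passage 13) were plated 16-24 hr, then exposed to compounds (1:260 dilution of DMSO stock) for 48 hours at 37C. After MPER lysis, β-galactosidase reporter activity was read as FDG fluorescence (ex 480/em 540) after 30 minutes.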
SW480 rerep: DNA re-replication induction in SW480 cells; SW480 DNA re-replication, Hoechst DNA content imaging, 48 h; Potency, µM (highest dose often 46.1 µM), for inactives: top-dose re-replication activation, hits mostly activators; actives 1.8% (n = 340,000); AID 624297; also: % of control where 0% means no effect; nearly all actives have a fitted effect of over 55% in size
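Readout is total intensity of Hoechst-stained nuclei, excited at 405 nm and collected at 500-530 nm. Compound treatment lasted 48 hr at 37 C in 5% CO2 before staining.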
MCF10A rereplic: inducers of DNA re-replication in MCF 10A breast cells. MCF 10A DNA re-replication, Hoechst nuclear intensity, 48 h. actives 2.9% (n = 350,000). Potency, µM (top dose mostly 46.1 µM), without a hit: at the top dose activity, positive = re-replication, usual class: activators; also: % of control where 0% means no effect; nearly all actives have a fitted effect of over 50% in size
Mito fusion act: mitochondrial division inhibition or fusion activation; AID 485298; Potency, µM (top dose mostly 46.1 µM), for inactives: at the top dose growth rescue (activation), actives largely listed as activators; actives 0.23% (n = 320,000); S. cerevisiae fusion-defective mutant growth rescue, CellTiterGlo 48 h; also: % of control where 0% means no effect; nearly all actives have a fitted effect of over 45% in size
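Read-out: ATP-based luminescence (CellTiterGlo, 10 min ambient) reporting growth of fusion-defective ts yeast after 48 hours at 37C on glycerol/ethanol YPEG medium in the presence of compound.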
A-T KAP1 phos: potential ataxia-telangiectasia treatment; AID 485349; F2112 A-T fibroblasts, KAP-1 phosphorylation AlphaLISA; neocarzinostatin DNA damage 30 min before lysis; actives 0.19% (n = 320,000); Potency, µM (highest dose often 57.5 µM), for the others: at the top dose activation, most hits filed as activators; also: % of control where 0% means no effect; nearly all actives have a fitted effect of over 45% in size
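ATM-like activity read as KAP-1 phosphorylation via AlphaLISA donor/acceptor antibody pairs after lysis and 6 hr at 25C. Cells were ATM-null patient fibroblasts (F2112, hTERT), dosed 60 min, then exposed to the DSB inducer NCS for 30 min.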
* hit, by the source's call; ? = inconclusive; . = no result shown; [ ] = another dose, or the depositor's remark. An excerpt weighted towards active compounds, which were near 4.2% of everything screened. Calls follow the shape of the dose curve; as a rule, active = well fitted activation curve with a large enough effect; inconclusive = small, poorly fitted or top-dose-only effect; inactive = no such curve, though single readings can be large or run the other way. Potency is read from the fitted curve at half-maximal effect.

SMILES | a7 integrin act | SW480 rerep | MCF10A rereplic | Mito fusion act | A-T KAP1 phos
Cc1oc(-c2cccc(Cl)c2)nc1CN(C)C1CCOC1 (stereo not drawn) | 0% | 3% | 0% | 10% | 5%
CC1(c2nnc(-c3ccncc3)o2)CC(c2ccc(Cl)cc2)=NO1 (stereo not drawn) | -6% | -8% | 9.2µM* | . | .
C#CCNC(=O)C1=C[C@H](C(C)(C)C)C[C@H](OCc2ccc(CO)cc2)O1 | -4% | -25% | 18µM* | -3% | -15%
CCC(CC)c1nnc(NC(=O)[C@@H](NC(=O)c2cccc(C)c2)C(C)C)s1 | 23% | 1% | 4% | -3% | -4%
O=C(c1cc(Cl)cc(Cl)c1)N1CCN(c2cc(C(F)(F)F)nc3ccccc23)CC1 | 0% | 16% | 18% | 3% | 2%
Cn1c(N)c(C(=O)COC(=O)CNS(=O)(=O)c2ccc(Cl)c(Cl)c2)c(=O)n(C)c1=O | -13% | -4% | 8% | -6% | -2%
CCN(CC)S(=O)(=O)c1ccc(N2CC(C(=O)N3CCOCC3)CC2=O)cc1 (stereo not drawn) | 33% | -9% | -9% | -2% | -8%
Cc1cc(OCC(=O)OCC(=O)N2CCCCC2)ccc1Cl | -16% | . | . | . | .
Cn1cnc([N+](=O)[O-])c1Sc1nc(N)nc2c1ncn2C1CC(O)C(CO)O1 (stereo not drawn) | -21% | 7.3µM* | 2.1µM* | . | .
CCOC(=O)c1cnc2ccc(C)cc2c1N(C)Cc1ccccc1 | -40% | 18% | ? | 14% | 22µM*
CCOc1cc(-c2c(C#N)c(N)nc3c2CCc2ccccc2-3)ccc1O | 9% | ? | ? | 13% | 0%
Clc1ccc2c(N/N=C/c3cccnc3)ccnc2c1 | -55% | ? | ? | -3% | 0%
CN1CCN(CC(O)COc2ccc(C34CC5CC(CC(C5)C3)C4)cc2)CC1 (stereo not drawn) | -72% | ? | 15µM* | -1% | 1%
O=C(c1ccc2c(c1)OCO2)N1CCN(CCN2C(=O)c3cccc4cccc(c34)C2=O)CC1 | 7% | 11% | -2% | . | .
Cc1cccc(N2C(=O)c3cccc4c(N)ccc(c34)C2=O)c1 | 31% | 8.2µM* | ? | 3% | 34%
Cc1cc2ccc3ccccc3c2cc1CN(C)C | -57% | 7.3µM* | 2% | -7% | 7%
CC1C(=O)N(Cc2cn(CCC3OCCCO3)nn2)CCS(=O)(=O)N1Cc1ccc(-c2ccc(Cl)nc2)cc1 (stereo not drawn) | -12% | . | . | . | .
C=CCCCCCCCCC(=O)O | . | -9% | -2% | . | .
CCN(CC)c1ccc(/C=C(\C#N)c2ccccn2)cc1 | -47% | 15µM* | 23µM* | 11% | -4%
O=C(/C=C/c1ccccn1)c1cc(Cl)cc(Cl)c1O | -30% | 16µM* | 21µM* | -2% | 4%
Cc1cccc(N(C)C(=O)c2cc3cc4ccc(C)cc4nc3o2)c1 | -3% | ? | 10µM* | -2% | 10%
COC(=O)c1ccc(COC(=O)C2CCN(S(=O)(=O)c3c(C)cc(C)cc3C)CC2)o1 | -4% | . | . | . | .
CCC1(C2=CCCCC2)C(=O)NC(=O)N=C1N (stereo not drawn) | 3% | -7% | -11% | . | .
Cc1cc(C)c2c(N)c(C(=O)N/N=C/c3cccnc3)sc2n1 | 4% | ? | 16µM* | 1% | -28%
CCCCC(=O)N(c1ccc(OCC)cc1)C1C=CS(=O)(=O)C1 (stereo not drawn) | 0% | 1% | 13µM* | -2% | 5%
SMILES | a7 integrin act | SW480 rerep | MCF10A rereplic | Mito fusion act | A-T KAP1 phos
N#CCOc1ccccc1/C=C/c1nc2ccccc2c(=O)[nH]1 | 19% | 13µM* | 25% | 7% | 5%
Cc1[nH]nc2c1C(c1cc(Br)cs1)C(C#N)=C(N)O2 (stereo not drawn) | -51% | ? | ? | -27% | 34%
Cc1ccc2c(c1)C=CC(C#N)N2C(=O)c1ccccc1 (stereo not drawn) | -43% | 2.1µM* | ? | -7% | 1%
CC(=O)Nc1cccc(OC(=O)COc2ccc(Br)cc2)c1 | 11% | 29µM* | 5% | 0% | 1%
O=c1[nH]c(CN2CCN(c3ccccc3)CC2)nc2scc(-c3ccccc3)c12 | 7% | ? | 5.2µM* | 5% | 2%
O=C(Oc1cccc(OC(=O)c2ccco2)c1)c1ccco1 | 0% | -4% | 2% | -5% | 5%
Cc1csc(=O)n1CC(=O)OCC(=O)c1c(N)n(C)c(=O)n(C)c1=O | 0% | -57% | -2% | 3% | -6%
Cc1ccc(C(=O)/C=C/c2cn(CN3CCN(C)CC3)c3ccccc23)cc1 | -23% | 18µM* | 18µM* | 9% | 8%
CC1(C)CCC(=O)N2CC[C@H]3c4cc5ccccc5nc4C[C@@H]1[C@H]32 | -8% | 39% | -50% | . | .
Cc1ccc2c(cnn2C(=O)CCC(=O)NCc2cccc(Cl)c2)c1 | 19% | -2% | 19% | -3% | 13%
O=C(C1CCCN(S(=O)(=O)c2cnc[nH]2)C1)N1CC(=O)N(CCc2ccccc2)C(=O)C1 (stereo not drawn) | 19% | 9% | -6% | -5% | 3%
N=c1c(C(=O)NCc2ccco2)cc2c(=O)n3ccccc3nc2n1Cc1ccc(Cl)cc1 | 19% | 9.2µM* | 2.3µM* | -4% | 20%
O=[N+]([O-])c1cc([N+](=O)[O-])c2cc3ccccc3nc2c1 | 3% | ? | ? | 9% | 8%
O=C(c1ccccc1)N(c1ccccc1)c1ccccc1O | -12% | ? | 22% | . | .
CC(=O)OC1CC2(C)C(CCC2(O)C(C)=O)C2CCC3C(Cl)C(=O)CCC3(C)C12 (stereo not drawn) | 13% | -2% | 0% | . | .
CCOc1ccc(C(NC(=O)CC)c2c(O)ccc3ccccc23)cc1 (stereo not drawn) | -33% | 9.2µM* | ? | -5% | 7%
COc1ccc(/C=C2\N=C(SC)NC2=O)cc1 | 18% | -6% | 7% | -7% | .
Cc1ccc2c(c1)N/C(=C(\C=C(/Cl)[N+](=O)[O-])[N+](=O)[O-])N2 | . | . | . | -4% | -2%
N#Cc1c(-c2ccccc2)cc(-c2ccc(O)cc2)nc1N | 18% | ? | 23µM* | -1% | -8%
CCCCNC(=O)Cn1cnc([N+](=O)[O-])n1 | 4% | 7.3µM* | 1% | -1% | -3%
Cc1ccc(/C=C/C(=O)c2c(C)cc(C)[nH]c2=O)cc1 | -51% | ? | ? | -5% | 7%
Oc1ccccc1C1CC(c2cccs2)=NC(c2ccc(Cl)cc2)N1 (stereo not drawn) | -66% | 18µM* | 4.6µM* | ? | 17%
C/C(=N\OC(=O)Nc1ccc(Cl)cc1)c1ccc(F)c(F)c1 | -11% | -7% | ? | -15% | 11%
